Hit rate of the full screen: of about 420,000 compounds, about 64,000 (15%) were called active. Inconclusive results (about 27%) are left out. Calls follow the shape of the dose curve; as a rule, active = well fitted inhibition curve with a large enough effect; inconclusive = small, poorly fitted or top-dose-only effect; inactive = flat fitted curve, though single readings scatter. The list is a sample of the results.
test: qHTS for Inhibitors of human tyrosyl-DNA phosphodiesterase 1 (TDP1): qHTS in cells in absence of CPT; details: DT40 Tdp1-/- hTDP1 cells, no CPT, ATP luminescence, 48 h; activity change, negative = growth inhibition: at 46.2 µM (top of the series); also: nearly all actives have a fitted effect of over 55% in size
Outline: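 Compound effects on proliferation are scored in DT40 Tdp1-/-;hTDP1 cells in the absence of CPT. ATP levels (CellTiter-Glo luminescence) are recorded after a ≥48 hr, 37 °C incubation.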
% is scaled to controls: 0 for no effect and ±100 for the full control effect; potency is read from the fitted curve at half-maximal effect.

| SMILES | activity change, negative = growth inhibition | Potency |
| --- | --- | --- |
| CCOC(=O)c1ccccc1NC(=O)c1sc2nc(-c3ccc(F)cc3)cn2c1C | -0.672% (inactive) | – |
| Cc1c(NC(=O)C(C)OC(=O)c2ccccc2O)c(=O)n(-c2ccccc2)n1C (centres undefined) | -11% (inactive) | – |
| Cc1cccc(CN2CCN(Cc3cnn(-c4ccccc4F)c3)CC2CCO)n1 (centres undefined) | -16% (inactive) | – |
| COc1cccc(/C=C2\SC(=S)N(CCCC(=O)N3CCOCC3)C2=O)c1 | – | 18.4 µM (active) |
| COCCNC(=O)c1ccccc1NS(=O)(=O)c1ccc(C)c([N+](=O)[O-])c1 | -13.7% (inactive) | – |
| NS(=O)(=O)c1cccc(NC(=O)CC23CC4CC(CC(Br)(C4)C2)C3)c1 | -2.07% (inactive) | – |
| COc1ccc(NC(=O)C(c2ccncc2)n2c(=O)c(-c3cc4ccccc4[nH]3)nc3ccccc32)cc1 (centres undefined) | – | 18.4 µM (active) |
| COc1ccc(C(=O)COC(=O)c2c(C)noc2C)cc1Cl | -23.2% (inactive) | – |
| CC(CN1CCOCC1)c1ccccc1 (centres undefined) | 2.15% (inactive) | – |
| Cc1cc(C(=O)NCC2Cc3cccc(-c4cncnc4)c3O2)c(C)o1 (centres undefined) | 0.211% (inactive) | – |
| Cc1cn([C@H]2C[C@H](O)[C@@H](/C=C/C(=O)NCCCc3ccccc3)O2)c(=O)[nH]c1=O | -6.38% (inactive) | – |
| COc1ccc(C(=O)NCc2ccc(C)cc2)cc1S(=O)(=O)N1CCCC1 | 0.964% (inactive) | – |
| COc1ccc(OC)c(NC(=O)CSc2nc(N)c(-c3ccccc3)c(=O)[nH]2)c1 | 2.08% (inactive) | – |
| CCOC(=O)N1CCN(c2c(NCCCN3CCCC(C)C3)c(=O)c2=O)CC1 (centres undefined) | -4.27% (inactive) | – |
| COc1cccc(/C=N/Nc2cc(C)nc(-c3ccccc3O)n2)c1O | – | 8.2 µM (active) |
| COc1ccc(C(=O)CSc2nccc(=O)[nH]2)cc1 | -14.2% (inactive) | – |
| S=C(Nc1ccc(Cl)cc1Cl)N1CCCC1 | 13.4% (inactive) | – |
| C=CCN1CCN(C(=O)CCCc2ccccc2)CC1 | 3.73% (inactive) | – |
| O=C(CN1CCN(S(=O)(=O)c2cc(Cl)ccc2Cl)CC1)c1ccc(O)c(O)c1 | – | 2.59 µM (active) |
| COc1ccc(C)cc1NC(=O)NCCCCc1ccccc1 | 12.6% (inactive) | – |
| Cc1ccc(S(=O)(=O)NC(=O)Nc2nc(-c3ccc(F)c(F)c3)cs2)cc1 | -3.11% (inactive) | – |
| COc1cccc(C2Nc3cccc4cccc(c34)N2)c1 | -16.5% (inactive) | – |
| CC(=O)c1cccc(-c2cnc3c(NC=O)cc(-c4ccc(N(C)C)cc4)cn23)c1 | – | 8.2 µM (active) |
| CC1CCCN(c2cc3c(cc2F)c(=O)c(S(=O)(=O)c2cccc(Cl)c2)cn3Cc2ccccc2)C1 (centres undefined) | -15% (inactive) | – |
| CSc1ccc(NC(=O)N2CC(C)OC(C)C2)cc1 (centres undefined) | -12.9% (inactive) | – |

| SMILES | activity change, negative = growth inhibition | Potency |
| --- | --- | --- |
| COc1ccc(CCNC(=O)CSc2nnc(CNC(=O)c3cccs3)o2)cc1OC | -2.7% (inactive) | – |
| CN1CCN(NC(=O)c2ccc(S(=O)(=O)N3CCCCCC3)cc2)CC1 | -18.3% (inactive) | – |
| CCOC(=O)c1c(C)[nH]c(CCC(=O)NCCCN2CCN(c3cc(C)ccc3C)CC2)c1C | – | 4.61 µM (active) |
| COCc1ccc(CN2CCC(Oc3ccc(C(=O)NCc4ccccn4)cc3)CC2)o1 | -22.1% (inactive) | – |
| COc1ccc(CNC(=O)C2CCN(C(=O)c3ccccc3)CC2)cc1 | 11.3% (inactive) | – |
| Cn1cnc(S(=O)(=O)Nc2ccc3c(c2)OCCO3)c1 | -17.1% (inactive) | – |
| O=C(CN1CCN(CC(=O)Nc2ccc3c(c2)OCO3)CC1)Nc1ccc(F)cc1 | -22.2% (inactive) | – |
| NS(=O)(=O)c1ccc(NC(=O)COC(=O)c2ccc(Cl)nc2)cc1 | -7.79% (inactive) | – |
| CN1CCN(S(=O)(=O)c2ccc(NC(=S)NC(=O)C3CC3)cc2)CC1 | -7.98% (inactive) | – |
| Cc1ccc(-c2ccc(CN3C(C)C(=O)N(Cc4cn(CCC5OCCCO5)nn4)CCS3(=O)=O)cc2)cc1 (centres undefined) | – | 23.1 µM (active) |
| O=C(CN(CC1CCCO1)C(=O)CNS(=O)(=O)c1ccc(F)cc1)NCc1ccco1 (centres undefined) | 2.29% (inactive) | – |
| Cc1cc(C)c(OCC(=O)N/N=C/c2ccco2)c(C)c1 | – | 16.4 µM (active) |
| CC(=O)c1c(C)[nH]c(=S)c(C#N)c1-c1ccc(F)cc1 | 8.94% (inactive) | – |
| COc1ccc(Nc2ccc([N+](=O)[O-])cn2)cn1 | -0.0035% (inactive) | – |
| CCOC(=O)N1CCc2c(sc3c2c(=O)n(Cc2ccccc2)c(=O)n3CC(=O)Nc2cccc(C)c2)C1 | -10% (inactive) | – |
| Cc1cc(NC(=O)COn2nnc3ccccc32)no1 | -17.8% (inactive) | – |
| COCCCNC(=O)CCc1nc2cccnc2n1Cc1ccc(OC)cc1 | -4.33% (inactive) | – |
| CCN(CC(=O)Nc1cccc(S(=O)(=O)N2CCCCC2)c1)Cc1ccccc1 | – | 23.1 µM (active) |
| COCc1c(C(=O)NC2CCCCC2)cnn1-c1nccc(-c2ccccc2OC)n1 | -2.16% (inactive) | – |
| O=C(c1cc(C(=O)N2CCN(c3ccc(F)cc3)CC2)cc([N+](=O)[O-])c1)N1CCN(c2ccc(F)cc2)CC1 | – | 4.61 µM (active) |
| CCS(=O)(=O)Nc1ccc(C2=NN(S(=O)(=O)c3ccc(F)cc3)C(c3ccco3)C2)cc1 (centres undefined) | -24.2% (inactive) | – |
| COc1cc(C(=O)Nc2ncccc2C)ccc1OCC(=O)N1CCOCC1 | -1.91% (inactive) | – |
| COc1ccc(/C=C(\C#N)C(=O)OCC(=O)N(C)C2CCS(=O)(=O)C2)cc1 (centres undefined) | 6.36% (inactive) | – |
| COCCCNC(=O)CN1CCN(Cc2ccccc2Cl)C1=O | -3.14% (inactive) | – |
| CC(NC(=O)c1cc(=O)[nH]c2ccccc12)c1ccc(F)cc1F (centres undefined) | -17.3% (inactive) | – |

| SMILES | activity change, negative = growth inhibition | Potency |
| --- | --- | --- |
| Cc1ccc(COc2ccc(/C=N/NC(=O)CN3CCCCC3)cc2)cc1 | -30% (inactive) | – |
| O=C1NC[C@H](CCCCN2CCN(CCc3ccccc3)C(=O)C2=O)N(CC2CCCCC2)C1=O | -18.5% (inactive) | – |
| Cc1ccc(S(=O)(=O)Nc2nc3ccccc3nc2N2CCc3ccccc3C2)cc1 | -23.2% (inactive) | – |
| O=c1c(-c2ccccc2)coc2c(CN3CCOCC3)c(O)ccc12 | -9.85% (inactive) | – |
| CCN(CC)c1ccc(NC(=O)C2CCC(CNc3c(N4CCCC4)c(=O)c3=O)CC2)c(C)c1 (centres undefined) | – | 14.6 µM (active) |
| COc1ccc(-n2ncc3c(N4CCCc5ccccc54)ncnc32)cc1 | -29.4% (inactive) | – |
| CSc1ccccc1OCc1cc(C(=O)N2C[C@H]3CC[C@H]2C3)no1 | -22% (inactive) | – |
| O=C(Nc1ccccc1)c1ccc(NC(=O)c2cccs2)cc1 | 2.02% (inactive) | – |
| Cc1ccc(NC(=O)c2oc3ccccc3c2C)c([N+](=O)[O-])c1 | -25% (inactive) | – |
| COC(=O)c1cnn2c(C(F)(F)F)cc(-c3ccco3)nc12 | -7.72% (inactive) | – |
| CCCOc1ccc(Cc2c(O)nc(SC)[nH]c2=O)cc1C | 13.4% (inactive) | – |
| CC(=O)OCC(=O)C1(O)CCC2C3CC(C)C4=CC(=O)CCC4(C)C3C(O)CC21C (centres undefined) | -17.1% (inactive) | – |
| COc1cccc(NC(=O)c2cc(S(=O)(=O)N3CCc4ccccc43)cn2C)c1 | -1.2% (inactive) | – |
| O=C(NCc1ccccn1)c1cc(Br)ccc1Cl | -17.2% (inactive) | – |
| Cc1ccc(NS(=O)(=O)c2c(C)[nH]c(=O)[nH]c2=O)cc1C | -4.65% (inactive) | – |
| C=CC[C@H](CC(=O)NCCO)C(=O)N[C@@H](COC(=O)[C@@H](CC=C)Cc1ccc(F)cc1)Cc1c[nH]c2ccccc12 | – | 23.1 µM (active) |
| COc1ccc(S(=O)(=O)NNC(=O)Nc2ccc(C)cc2)c(OC)c1 | -20.2% (inactive) | – |
| COc1ccc(CNS(=O)(=O)c2ccc(NC(=O)N3CCCCC3)cc2)cc1 | – | 20.6 µM (active) |
| CC1CCCCC1NC(=O)CN1CCC(O)(c2ccc3c(c2)OCO3)CC1 (centres undefined) | -19.2% (inactive) | – |
| Cc1cccc(N2CCN(C(=O)CCS(=O)(=O)c3ccc4c(c3)NC(=O)C(C)S4)CC2)c1C (centres undefined) | – | 25.9 µM (active) |
| COCCOCCn1cnc2ccccc21 | -17.7% (inactive) | – |
| Cc1nc(CN(C)C(=O)CC2C(=O)NCCN2Cc2ccc(F)cc2)cs1 (centres undefined) | -2.58% (inactive) | – |
| COc1ccc(-c2ccc(Nc3ccc(S(=O)(=O)N4CCCC4)cc3)nn2)cc1OC | – | 18.4 µM (active) |
| COc1ccc(-n2nc(C(=O)NCC(=O)N3CCCCCC3)c3ccccc3c2=O)cc1Cl | – | 23.1 µM (active) |
